# According to ChEMBL document CHEMBL1201862, “PubChem BioAssay data set” (2004):
# In all, about 400,000 compounds went through this assay and about 2,100 (0.53%) were called active. Inconclusive results (about 14%) are left out. No rule for the calls is given here. The sample as a whole holds a higher share of actives than the screen did.
# Target: Ataxin-2 (Homo sapiens) (UniProt Q99700)
# Experiment: qHTS for Inhibitors of ATXN expression.
# Assay type: functional
# Ataxin-2 (Homo sapiens), sequence (Q99700 whole entry): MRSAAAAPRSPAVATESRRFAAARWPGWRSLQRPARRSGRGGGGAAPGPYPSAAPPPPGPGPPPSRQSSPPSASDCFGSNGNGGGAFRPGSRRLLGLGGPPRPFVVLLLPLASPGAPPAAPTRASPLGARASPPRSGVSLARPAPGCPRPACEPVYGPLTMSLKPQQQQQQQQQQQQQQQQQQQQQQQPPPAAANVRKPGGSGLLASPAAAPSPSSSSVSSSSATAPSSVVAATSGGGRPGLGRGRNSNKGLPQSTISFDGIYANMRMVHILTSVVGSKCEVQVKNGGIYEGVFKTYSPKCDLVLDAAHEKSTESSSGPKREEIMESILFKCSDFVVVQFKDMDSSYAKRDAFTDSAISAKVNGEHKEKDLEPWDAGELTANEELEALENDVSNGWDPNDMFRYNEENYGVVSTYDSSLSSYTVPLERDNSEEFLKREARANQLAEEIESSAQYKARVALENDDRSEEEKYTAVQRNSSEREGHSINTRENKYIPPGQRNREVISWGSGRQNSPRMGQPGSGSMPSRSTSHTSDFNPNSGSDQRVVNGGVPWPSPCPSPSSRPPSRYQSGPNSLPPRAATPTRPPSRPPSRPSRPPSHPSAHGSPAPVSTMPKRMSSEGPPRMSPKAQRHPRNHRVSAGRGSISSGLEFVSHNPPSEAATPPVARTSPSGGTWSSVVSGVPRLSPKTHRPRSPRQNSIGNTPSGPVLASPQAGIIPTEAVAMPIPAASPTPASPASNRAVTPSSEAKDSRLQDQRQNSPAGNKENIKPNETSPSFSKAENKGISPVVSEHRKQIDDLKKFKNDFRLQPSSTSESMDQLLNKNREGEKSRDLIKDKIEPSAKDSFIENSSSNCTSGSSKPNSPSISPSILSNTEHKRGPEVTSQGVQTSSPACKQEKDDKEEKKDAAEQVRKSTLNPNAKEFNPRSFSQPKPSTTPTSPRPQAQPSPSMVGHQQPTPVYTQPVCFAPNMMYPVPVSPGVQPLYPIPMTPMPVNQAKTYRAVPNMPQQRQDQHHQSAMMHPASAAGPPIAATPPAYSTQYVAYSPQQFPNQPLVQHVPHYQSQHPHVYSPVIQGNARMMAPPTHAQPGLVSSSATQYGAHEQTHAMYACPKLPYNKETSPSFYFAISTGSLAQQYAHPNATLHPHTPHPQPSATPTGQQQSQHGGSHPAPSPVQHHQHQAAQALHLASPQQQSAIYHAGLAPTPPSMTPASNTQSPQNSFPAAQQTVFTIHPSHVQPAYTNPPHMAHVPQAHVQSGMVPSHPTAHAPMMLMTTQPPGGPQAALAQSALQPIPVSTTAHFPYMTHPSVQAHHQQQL
row,Structure (SMILES),Potency
1,COc1cccc(-c2ccc3c(N)c(C(=O)c4ccc(Br)cc4)sc3n2)c1,inactive
2,CC1CCN(Cc2cc(=O)oc3cc(O)c(Cl)cc23)CC1,inactive
3,COc1cc(/C=C2\C(=N)N3N=C(CC(=O)N4CCCCC4)SC3=NC2=O)ccc1O,inactive
4,CCOC(=O)c1c(CSC(=N)N)n(C)c2cc(Br)c(OC(C)=O)cc12,35.5 µM (active)
5,O=C(OCn1ncc(Cl)c(Cl)c1=O)c1cccc(C(F)(F)F)c1,39.8 µM (active)
6,Cc1cc(N2CCN(C(=O)c3ccco3)CC2)n2nc(-c3cccc(Cl)c3)cc2n1,35.5 µM (active)
7,COc1ccc2c(-c3ccc(OCCN4CCCCC4)cc3)c(-c3ccccc3OC)sc2c1,39.8 µM (active)
8,Cc1ccc(NC(=O)C2CC(=O)N(C(C)C)C2)cc1C (centres undefined),inactive
9,Cc1ccc(S(=O)(=O)c2nnn3c2nc(NC2CCN(Cc4ccccc4)CC2)c2ccccc23)cc1C,39.8 µM (active)
10,Brc1ccccc1C1CC(c2ccccc2)=Nc2ccccc2N1 (centres undefined),inactive
11,O=c1oc2ccccc2cc1-c1nc(-c2cccs2)cs1,inactive
12,O=C(c1cnn(C(=O)c2ccco2)c1)c1ccccc1O,inactive
13,CCOC(=O)c1c(NC(=O)c2nn(C)cc2[N+](=O)[O-])sc(C)c1C,inactive
14,O=S(=O)(c1ccc(S)nc1)N1CCCCCC1,inactive
15,COc1cc2ccccc2cc1C(=O)Nc1ccc(O)cc1,inactive
16,CCN1CCN(Cc2c(O)ccc3c(C)c(-c4ccccc4)c(=O)oc23)CC1,inactive
17,CCN(C(=O)C(C)N1C(=O)/C(=C/c2ccco2)SC1=S)C1CCS(=O)(=O)C1 (centres undefined),28.2 µM (active)
18,Cc1c(-c2ccccc2)c(=O)oc2cc(O)ccc12,inactive
19,CC1Cc2ccccc2N1CC(=O)NC(=O)NC1CCCCC1 (centres undefined),inactive
20,Cc1ccccc1/C=C/c1nc2ccccc2c(=O)n1CCc1ccccc1,inactive
21,COc1cc(/C=C2\SC(c3ccccc3)=NC2=O)cc(Cl)c1O,inactive
22,CCN(CC)c1ccc(/C=N/NC(=O)c2cccc(S(=O)(=O)N3CCOCC3)c2)c(O)c1,inactive
23,CN(C)CC1CCC/C(=C\c2ccc(OC(=O)/C=C/c3ccccc3)cc2)C1=O (centres undefined),35.5 µM (active)

row,Structure (SMILES),Potency
1,COc1ccccc1C(=O)/C=C/c1ccc(N2CCCCC2)c([N+](=O)[O-])c1,39.8 µM (active)
2,Cc1ccccc1NC(=O)c1ccc2snnc2c1,inactive
3,N#Cc1ccc(OCC(O)CS(=O)(=O)c2ccc(F)cc2)cc1 (centres undefined),inactive
4,CCOC(=O)CNC(=O)Cn1cnc2c(cnn2-c2ccc(C)cc2)c1=O,inactive
5,Cc1ccccc1N1CCN(C2CCCN(C(=O)CSc3ccccn3)C2)CC1 (centres undefined),inactive
6,COc1ccc(-n2c(=O)c(CCC(=O)NCCc3ccccc3F)nc3ccccc32)cc1,inactive
7,Cc1cccc(C)c1NC(=O)CN(C)C(=O)c1cccc(NS(=O)(=O)c2ccccc2)c1,inactive
8,O=C(N=Nc1c(O)n(Cc2ccccc2)c2ccccc12)c1cc2ccccc2cc1O,39.8 µM (active)
9,Cc1ccc(N2C(=O)C(Cl)=C(N3CCCCCC3)C2=O)c(C)c1,inactive
10,CN(C1CCCCC1)S(=O)(=O)c1ccc(SCC(=O)C(C)(C)C)nc1,inactive
11,CCc1ccc(OCCn2c(C3CC(=O)N(Cc4ccc(F)cc4)C3)nc3ccccc32)cc1 (centres undefined),39.8 µM (active)
12,COc1ccccc1CCNC(=O)C(=O)NCC1OCCN1S(=O)(=O)c1ccc([N+](=O)[O-])cc1 (centres undefined),inactive
13,O=C(N/N=C/c1sc2ccccc2c1O)c1cccc2ccccc12,inactive
14,CC(NC(=O)C12CC3CC(CC(C3)C1)C2)C(=O)N/N=C/C1=C(N2CCOCC2)C(=C\c2ccccc2)/CC1 (centres undefined),inactive
15,Cc1ccc(S(=O)(=O)NCCNc2ccc(Br)c(C)c2)cc1,inactive
16,Cc1nc2nc(SCC(=O)O)nn2c(C)c1Cc1ccccc1Cl,inactive
17,COc1ccc(OC)c(NC(=O)c2ccc(OC3CSC3)cc2)c1,inactive
18,Cn1c2ccccc2c(=O)c2ccc(F)cc21,inactive
19,COc1ccc(NC(=O)Cc2nnc(SCC(=O)NC3=NCCS3)n2C)cc1,inactive
20,COc1ccc(/C=C2\C(=O)N(c3c(Cl)cc(Cl)cc3Cl)N=C2NC(=O)c2cccc([N+](=O)[O-])c2)cc1,22.4 µM (active)
21,COc1ccccc1Cc1c(C2CCCCC2)nc2ccc(C)cn12,20 µM (active)
22,O=C(COc1ccc(Br)cc1)NCCN1CCCC1,inactive
23,COc1ccccc1OCCn1c(C)c(C=O)c2ccccc21,inactive

row,Structure (SMILES),Potency
1,O=C(O)c1cc(-c2ccc(/C=C3\NC(=O)N(c4ccc(Cl)cc4)C3=O)o2)ccc1Cl,inactive
2,CCn1cnc2sc(C(=O)Oc3ccc(Br)cc3)c(C)c2c1=O,inactive
3,Cc1ccccc1Nc1cccc2nonc12,inactive
4,COc1ccc(-c2sc3cc4c(cc3c2C#CC2(N)CCCCC2)OCO4)cc1,39.8 µM (active)
5,COc1cc(CC(=O)OCC(=O)N2CCCCC2C)cc(OC)c1OC (centres undefined),inactive
6,CCOc1cc(/C=N\NC(=O)Cc2ccccc2)ccc1OCC(=O)Nc1ccc(C)c(C)c1,31.6 µM (active)
7,Cc1cccc(N2CCN(C(S)=Nc3ccc4nc(N5CCN(C)CC5)cc(C)c4c3)CC2C)c1 (centres undefined),39.8 µM (active)
8,CCc1cc(=O)oc2c3c(c(Cl)cc12)OCN(Cc1cccc(OC)c1)C3,inactive
9,COc1cccc(C(=O)C(C#N)=C(SC)SC)c1,14.1 µM (active)
10,Cc1cc(S(=O)(=O)Nc2cccc(-c3ccc(N4CCOCC4)nn3)c2)c(C)cc1Cl,39.8 µM (active)
11,COc1cc(OC)c(OC)cc1CNCC1COc2ccccc2O1 (centres undefined),inactive
12,Oc1ccc2c(c1)OCC1(O)Cc3cc(O)c(O)cc3C21 (centres undefined),39.8 µM (active)
13,COc1ccc(/C=N/NC(=O)c2ccncc2)cc1CN1CCOCC1,inactive
14,Cc1ccc(CNS(=O)(=O)c2ccc3c(c2)CCN3C(=O)CCCC(=O)O)cc1,inactive
15,O=C1Cc2ccccc2C(=O)N1Cc1cccc(Cl)c1,inactive
16,O=C(O)c1ccc(Nc2c3ccccc3nc3ccccc23)cc1,inactive
17,CC(C)NCCCCOc1cccc(Br)c1,inactive
18,O=C(NCc1ccccc1)c1cnc2ccccc2c1O,inactive
19,Cc1ccc(OCCCCN2CCCCC2)cc1,inactive
20,N=c1oc2cc(O)ccc2cc1C(=O)Nc1nc2ccccc2s1,inactive
21,Cc1cccn2c(=O)c3cc(C(=O)NC4CCCC4)c(=N)n(C4CCCC4)c3nc12,inactive
22,COc1cccc2sc3cc(NCc4ccc(C)o4)ccc3c(=O)c12,inactive
23,COc1cc2nc(CN3CCN(S(=O)(=O)c4ccc(C)c(C)c4)CC3)nc(O)c2cc1OC,inactive
